A selection: hits, their analogues and other compounds. The true share with any hit is near 2.8%.
Pol eta inh – qHTS for Inhibitors of Polymerase Eta | recombinant Pol eta, fluorescent DNA replication assay | Potency, µM (highest dose often 114 µM), without a hit: at the top dose activity change, negative = inhibition, hits mostly inhibitors | 1.2% of 390,000 active | AID 588591, 2011; also: potency is read from the fitted curve at half-maximal effect; % is scaled to controls: 0 for no effect and ±100 for the full control effect
Target sequence (Q9Y253 whole entry, looked up): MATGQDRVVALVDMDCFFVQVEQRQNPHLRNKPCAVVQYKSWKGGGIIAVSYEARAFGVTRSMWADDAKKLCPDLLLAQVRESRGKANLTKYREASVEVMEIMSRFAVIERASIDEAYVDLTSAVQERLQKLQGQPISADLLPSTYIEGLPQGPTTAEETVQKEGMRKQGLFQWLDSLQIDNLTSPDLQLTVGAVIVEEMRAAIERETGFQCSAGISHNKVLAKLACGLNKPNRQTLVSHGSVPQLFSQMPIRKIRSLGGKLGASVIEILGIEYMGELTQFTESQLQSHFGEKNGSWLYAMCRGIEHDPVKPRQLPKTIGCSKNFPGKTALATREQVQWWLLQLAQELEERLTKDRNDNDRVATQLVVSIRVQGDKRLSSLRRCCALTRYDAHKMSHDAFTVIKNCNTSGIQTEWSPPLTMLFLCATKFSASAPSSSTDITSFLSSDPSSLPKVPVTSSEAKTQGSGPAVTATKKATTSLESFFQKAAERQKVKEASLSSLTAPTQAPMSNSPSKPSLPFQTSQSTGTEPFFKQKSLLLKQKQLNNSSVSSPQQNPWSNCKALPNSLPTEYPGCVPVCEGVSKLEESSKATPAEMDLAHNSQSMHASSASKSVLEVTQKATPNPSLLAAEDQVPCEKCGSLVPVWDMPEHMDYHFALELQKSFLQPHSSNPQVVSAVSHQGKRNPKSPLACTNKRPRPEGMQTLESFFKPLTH
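Pol eta at 10 nM preincubated with compounds 15 min at room temperature; reaction started with fluorescent substrate (50 nM final) and read kinetically at 0 and 10 min.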
FEN1 inh – qHTS Assay for the Inhibitors of Human Flap endonuclease 1 (FEN1); P39748; Recombinant FEN1 flap cleavage, fluorescence, 15 min; Potency, µM (top dose mostly 114 µM), for the others: top-dose activity change, negative = inhibition, actives largely listed as inhibitors; 0.35% of 390,000 active; also: potency is read from the fitted curve at half-maximal effect; % is scaled to controls: 0 for no effect and ±100 for the full control effect; nearly all actives have a fitted effect of over 65% in size
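In this screen, 50 nM flap DNA substrate was added to 10 nM FEN1 pretreated with compound for 15 min at room temperature; cleavage was followed with reads at 0 and 15 min, and Hill fitting gave concentration–response parameters.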
Pol kappa inh – qHTS for Inhibitors of Polymerase Kappa; 0.53% of 400,000 active; purified Pol kappa, fluorescent DNA synthesis assay, 10 min; DNA polymerase kappa (Homo sapiens), Q9UBT6; Potency, µM (titrated, usually from 107 µM), for inactives: top-dose activity, negative = inhibition, usual class: inhibitors; AID 588579, 2011; also: potency is read from the fitted curve at half-maximal effect; % is scaled to controls: 0 for no effect and ±100 for the full control effect
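Inhibition of 10 nM Pol kappa is measured by a fluorescent read-out at 0 and 10 min following addition of 50 nM substrate (final), with a 15-min room-temperature compound preincubation.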
POLB inh – qHTS Assay for Inhibitors of DNA Polymerase Beta; Potency, µM (titrated, usually from 114 µM), for the others: at the highest dose activity change, negative = inhibition, actives largely listed as inhibitors; P06746; Pol beta primer extension/strand displacement, fluorescence kinetic; 1.3% of 340,000 active; also: potency is read from the fitted curve at half-maximal effect; % is scaled to controls: 0 for no effect and ±100 for the full control effect
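Reaction started by 50 nM substrate onto compound-treated Pol beta (10 nM, 15 min preincubation, room temperature); plates read at 0 min and 10 min. Normalized concentration-effect data fitted by four-parameter Hill equation.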
PI5P4K alpha inh – qHTS for Inhibitors of phosphatidylinositol 5-phosphate 4-kinase (PI5P4K); 1.2% of 330,000 active; Phosphatidylinositol 5-phosphate 4-kinase type-2 alpha (Homo sapiens), P48426; max response, %; PI5P4Kalpha enzyme, ADP-Glo luminescence, 60 min; hits give low values; active = max response of -50% or lower; inconclusive = between -30% and -50%; inactive = -30% or higher; also: value at the top dose of about 77 µM; % is scaled to controls: 0 for no effect and ±100 for the full control effect
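Luminescence from ADP-Glo served as readout of PI5P4Kalpha activity in a qHTS format. Reaction: enzyme, substrate, compound, ATP at 5 microM final, 60 min at RT.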
Pol iota inh – qHTS for Inhibitors of Polymerase Iota; 1% of 390,000 active; Pol iota fluorescent replication assay, 10 min; DNA polymerase iota (Homo sapiens), Q9UNA4; Potency, µM (doses to about 115 µM), inactives show top-dose activity, negative = inhibition, actives largely listed as inhibitors; also: potency is read from the fitted curve at half-maximal effect
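Pol iota at 10 nM preincubated 15 min with compounds at room temperature; reaction started with fluorescent substrate, 50 nM final. Fluorescence read kinetically at 0 and 10 min; buffer-only wells as negative control.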
* marks the source's active call; other numbers are inactive results; [ ] = another dose, or the depositor's remark. Unless noted, calls follow the shape of the dose curve; as a rule, active = well fitted curve in the direction sought with a large enough effect; inconclusive = small, poorly fitted or top-dose-only effect, or another doubt; inactive = no such curve, though single readings can be large; an effect the other way counts as inactive or inconclusive.

`Cc1ccc(N2CC(C(=O)N3CCN(c4ccccn4)CC3)CC2=O)cc1` (centres undefined) gave Pol eta inh 50µM*, FEN1 inh 1%, Pol kappa inh inconclusive, PI5P4K alpha inh -8 and Pol iota inh inconclusive.
For CCC1=NN2C(=N)/C(=C\c3cccn3-c3ccc(Br)cc3)C(=O)N=C2S1 the results were Pol eta inh -5%, FEN1 inh 16µM*, Pol kappa inh -11%, POLB inh -13%, PI5P4K alpha inh -5 and Pol iota inh inconclusive.
For CC=Cc1cc(OC)c2c(c1)C(C)C(c1ccc(O)c(OC)c1)O2 (centres undefined) the results were Pol eta inh -16%, FEN1 inh -19%, Pol kappa inh -14%, PI5P4K alpha inh 7 and Pol iota inh 68%.
Screening O=C(O)C1Cc2ccccc2CN1S(=O)(=O)c1ccccc1 (centres undefined) returned Pol eta inh 79µM*, FEN1 inh 6%, Pol kappa inh -8%, POLB inh -9%, PI5P4K alpha inh 1 and Pol iota inh 55%.
`C/C(=N\NC(=O)c1ccc(O)cc1)c1ccc2c(c1)Nc1ccccc1S2` gave Pol eta inh -16%, FEN1 inh -8%, Pol kappa inh -8%, POLB inh 3%, PI5P4K alpha inh -77* and Pol iota inh 26%.
Screening Cc1ccc(C(=O)Nc2ccccc2C(=O)OCc2cc(=O)n3nc(C4CC4)sc3n2)cc1 returned Pol eta inh -27%, FEN1 inh 1%, Pol kappa inh -7%[60.1 µM], POLB inh -14% and Pol iota inh 18%.
For CCOC(=O)c1sc(N/N=C/c2cc(Br)c(O)c(OC)c2)nc1C the results were Pol eta inh 35µM*, FEN1 inh -21%, Pol kappa inh inconclusive, POLB inh 32µM*, PI5P4K alpha inh inconclusive and Pol iota inh inconclusive.
Cc1c(-c2ccccc2)n(-c2ccc(Cl)cc2)c2nc3c(c(=O)n(C)c(=O)n3C)n12 was read as Pol eta inh -11%, FEN1 inh 10%, Pol kappa inh 4%[60.1 µM], POLB inh -23% and Pol iota inh -12%.
For COc1cc(Cl)cc(C(c2c(C(=O)O)[nH]c3ccccc23)c2c(C(=O)O)[nH]c3ccccc23)c1O the results were Pol eta inh inconclusive, FEN1 inh -8%, Pol kappa inh inconclusive, POLB inh 89µM*, PI5P4K alpha inh -5 and Pol iota inh inconclusive.
COc1ccc2nc3cccc(OC)c3nc2c1 was read as Pol eta inh inconclusive, FEN1 inh inconclusive, Pol kappa inh -14%, POLB inh 40µM*, PI5P4K alpha inh -7 and Pol iota inh 49%.
`Cc1cnc(CNc2ncncc2-c2ccccc2C)cn1` gave Pol kappa inh 9%[60.1 µM].
Screening CCOP(=O)(OCC)C(C)(C)NC(=O)Nc1ccc(Cl)c(Cl)c1 returned Pol eta inh 0%, FEN1 inh -4%, Pol kappa inh -16%, POLB inh -9%, PI5P4K alpha inh 7 and Pol iota inh 4%[58.9 µM].
CC(=O)O[C@@H]1[C@H]2[C@@H](C[C@@H](C)[C@@H]3C=CC(=O)[C@@]13C)OC(=O)[C@@H]2C was read as Pol eta inh 6%, FEN1 inh 4%, Pol kappa inh 6%, POLB inh 1%, PI5P4K alpha inh 4 and Pol iota inh -24%.
`CCc1ccccc1NC(=O)CNC(=O)c1ccc(OCc2cn3ccccc3n2)cc1` gave Pol eta inh -20%, FEN1 inh -6%, Pol kappa inh -28%, PI5P4K alpha inh -8 and Pol iota inh 45µM*.
COc1ccc(-c2cc(=O)[nH][nH]2)cc1OC was read as Pol eta inh -17%, FEN1 inh 1%, Pol kappa inh -3%, POLB inh 37% and Pol iota inh 1.3µM*.
`Cc1ccc(S(=O)(=O)Nc2cc(C(=O)O)ccc2N2CCCCC2)cc1` gave Pol eta inh 3%, FEN1 inh -13%, Pol kappa inh 1%, POLB inh -9% and Pol iota inh 0%.
For Cc1ccc(CNC(=O)CN(c2ccc(Cl)cc2Cl)S(=O)(=O)c2ccccc2)cc1 the results were Pol eta inh -15%, FEN1 inh -3%, Pol kappa inh -15%, POLB inh 1% and Pol iota inh 11%.
O=Cc1[nH]c2ccccc2c1N(C(=O)CCl)c1ccc([N+](=O)[O-])cc1 was read as Pol eta inh -13%, FEN1 inh -15%, Pol kappa inh 0%, POLB inh -2%, PI5P4K alpha inh -2 and Pol iota inh 7%.
`N#Cc1c(-c2ccccc2)nc(SCc2ccc(Cl)cc2)[nH]c1=O` gave Pol eta inh 79µM*, FEN1 inh -22%, Pol kappa inh -2%, POLB inh inconclusive, PI5P4K alpha inh 4 and Pol iota inh inconclusive.
Screening CCOC(=O)C1=C(COC(=O)c2ccc(OC)c(OC)c2OC)NC(=O)NC1C (centres undefined) returned Pol eta inh 3%, FEN1 inh 0%, Pol kappa inh -2%, PI5P4K alpha inh 6 and Pol iota inh 8%.
For CCOc1ccc(NC(=O)Nc2c(C)n(C)n(-c3ccccc3)c2=O)cc1 the results were Pol eta inh -10%, FEN1 inh -3%, Pol kappa inh 11%, POLB inh 42%, PI5P4K alpha inh 2 and Pol iota inh 10%.
Screening COC1=CC(=Cc2c(N)n3nc(CC(=O)N4CCCCC4)sc3nc2=O)C=C(OC)C1=O returned Pol eta inh 56µM*, FEN1 inh -32%, Pol kappa inh inconclusive, POLB inh 17%, PI5P4K alpha inh -58* and Pol iota inh inconclusive.
For COc1ccc2c(c1)c1ccc3c(c1n2C)C(=O)C=CC3=O the results were Pol eta inh -4%, FEN1 inh inconclusive, Pol kappa inh 3%, POLB inh 19%, PI5P4K alpha inh -74* and Pol iota inh 18µM*.
`O=C1C=CC(O)(c2cc(=O)c3c(O)cc(O)cc3o2)C=C1` gave Pol eta inh inconclusive, FEN1 inh -10%, Pol kappa inh -8%, POLB inh 14%, PI5P4K alpha inh inconclusive and Pol iota inh 6.3µM*.
For CC1=CC(C)(C)N2C(=O)C(=Nc3ccc(O)cc3)c3cccc1c32 the results were Pol eta inh 20µM*, FEN1 inh inconclusive, Pol kappa inh -27%, POLB inh 0%, PI5P4K alpha inh inconclusive and Pol iota inh 7.9µM*.

Screening data as filed in PubChem.
